The source made the active and inactive calls. Calls come from the whole dose curve; as a rule, active = well fitted activation curve with a large enough effect; inconclusive = small, poorly fitted or top-dose-only effect; inactive = no such curve, though single readings can be large or run the other way.
Biological target: Parathyroid hormone/parathyroid hormone-related peptide receptor (Homo sapiens) (UniProt Q03431)
Experiment: qHTS for PTHR1 Agonists: Optimization Screen against the NCGC LOPAC library (AID 1347079)
Conditions: HEK293 GP2 PTHR1 GloSensor cAMP luminescence, 1 h; series mostly up to 57.1 µM
From the text: The goal of the proposed studies is to discover new compounds that act as potent agonists on the parathyroid hormone receptor type-1 (PTHR1). The PTHR1 plays critical roles in maintaining blood calcium and phosphate levels, as well as in controlling bone remodeling. PTHR1 agonists could thus be useful for treating diseases such as hypoparathyroidism and osteoporosis. In the former disease, an agonist drug would help maintain normal blood calcium and phosphate levels under conditions of parathyroid hormone deficiency. In the latter disease, an agonist drug would stimulate new bone formation and thus reduce the risk of fracture, under conditions of bone fragility, as occurs in aging. We performed an optimization assay of the quantitative high-throughput screening (qHTS) for the parathyroid hormone receptor type-1 (PTHR1) against the NCGC LOPAC library collection of […] compounds using a unique HEK-293-derived cell line (GP2) that expresses the PTHR1 and a GloSensor cAMP reporter construct. Increase in signal (activation / agonist) is the desired outcome for compounds of interest. NIH Chemical Genomics Center [NCGC] NIH Molecular Libraries Probe Production Centers Network [MLPCN] MLPCN Grant: P01 DK011794 Assay Submitter (PI): Thomas Gardella PhD, Massachusetts General Hospital
Reagents / Controls: M-PTH (1-15) peptide hormone fragments was provided by the assay provider and was used as a control. Column 1 was treated with M-PTH titration (1:2 dilution) beginning with a final concentration of 10uM. Column 2 was treated with M-PTH final concentration of 10uM. Columns 3 and 4 were treated with DMSO only to assess background and noise signal. Assay Steps: Four microLiter of cells suspension was dispensed in a 1536-well assay plate at a final density of 3000 cells/well. The plates were incubated overnight, after which 4uL of 0.5mM of BloTium Luciferin plus 0.5mM IBMX was added. Next, the plate was incubated at 37C for 1hr before 23nL of compound (at various final concentrations from 40uM to 0.32uM) and control were added using a 1536-well array Kalypsys pin-tool. The treated plates were again incubated at 37C for another hour. Luminescence signal was obtained using the PerkinElmer ViewLux plate reader after 15min or room temperature incubation.

Sequence of Parathyroid hormone/parathyroid hormone-related peptide receptor (Homo sapiens) (Q03431 whole entry, looked up): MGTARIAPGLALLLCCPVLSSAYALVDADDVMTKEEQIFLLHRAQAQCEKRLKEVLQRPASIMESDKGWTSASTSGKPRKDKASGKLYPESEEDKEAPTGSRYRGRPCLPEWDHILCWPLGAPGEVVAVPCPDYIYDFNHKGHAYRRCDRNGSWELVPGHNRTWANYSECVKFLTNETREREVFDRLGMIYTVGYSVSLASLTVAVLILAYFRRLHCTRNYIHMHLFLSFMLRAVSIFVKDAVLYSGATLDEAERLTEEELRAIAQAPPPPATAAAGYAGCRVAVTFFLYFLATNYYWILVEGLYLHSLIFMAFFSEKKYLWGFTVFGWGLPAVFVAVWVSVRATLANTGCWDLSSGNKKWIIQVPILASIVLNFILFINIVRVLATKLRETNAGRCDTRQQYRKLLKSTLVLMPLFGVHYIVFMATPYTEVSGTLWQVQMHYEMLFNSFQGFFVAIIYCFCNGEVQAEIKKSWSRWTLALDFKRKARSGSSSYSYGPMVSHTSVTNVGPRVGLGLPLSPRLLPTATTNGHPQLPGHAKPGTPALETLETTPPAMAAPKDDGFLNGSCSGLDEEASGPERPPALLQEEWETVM

| SMILES | outcome |
| --- | --- |
| c1ccc([C@H]2CN3CCSC3=N2)cc1 | inactive |
| CCOC(=O)N1CCC(=C2c3ccc(Cl)cc3CCc3cccnc32)CC1 | inactive |
| CN1CCN(CCCN2c3ccccc3Sc3ccc(C(F)(F)F)cc32)CC1 | inactive |
| O=C1CCC(N2C(=O)c3ccccc3C2=O)C(=O)N1 (stereo not given) | inactive |
| Cn1cnc([N+](=O)[O-])c1Sc1ncnc2nc[nH]c12 | inactive |
| CC(C)(C)NCC(O)c1ccc(O)c(CO)c1 (stereo not given) | inactive |
| Cc1cn[nH]c1 | inactive |
| CC(C[N+](C)(C)C)OC(N)=O (stereo not given) | inactive |
| Clc1cccc(Cl)c1NC1=NCCN1 | inactive |
| O=C1CCc2cc(OCCCCc3nnnn3C3CCCCC3)ccc2N1 | inactive |
| CCn1cc(C(=O)O)c(=O)c2cc(F)c(N3CCNC(C)C3)c(F)c21 (stereo not given) | inactive |
| O=c1[nH]cnc2[nH]ncc12 | inactive |
| NC[C@H](O)c1ccc(O)c(O)c1 | inactive |
| Cc1cccc(-c2[nH]c(C(C)(C)C)nc2-c2ccc3nccnc3c2)n1 | inactive |
| Cc1oncc1C(=O)Nc1ccc(C(F)(F)F)cc1 | inactive |
| CCC(C)N(C)C(=O)c1cc2ccccc2c(-c2ccccc2Cl)n1 (stereo not given) | inactive |
| Cc1[nH]c(=O)c(C#N)cc1-c1ccc2nccn2c1 | inactive |
| NC(=O)c1cnccn1 | inactive |
| N[C@@H]1CONC1=O | inactive |
| Cc1[nH]c(=O)c(C#N)cc1-c1ccncc1 | inactive |

| SMILES | outcome |
| --- | --- |
| OC(CCN1CCCCC1)(c1ccccc1)C1CC2C=CC1C2 (stereo not given) | inactive |
| CCOC(=O)C1=C[C@]2(CC)CCCN3CCc4c(n1c1ccccc41)[C@@H]32 | inactive |
| Cc1ccc(N(CC2=NCCN2)c2cccc(O)c2)cc1 | inactive |
| CC(C)C[C@H](NC(=O)[C@@H](O)[C@H](N)Cc1ccccc1)C(=O)O | inactive |
| N=c1nc(N2CCCCC2)cc(N)n1O | inactive |
| O=c1n(CCCN2CCN(c3cccc(Cl)c3)CC2)nc2ccccn12 | inactive |
| Nc1ccc(S(=O)(=O)Nc2ccnn2-c2ccccc2)cc1 | inactive |
| C1COC(NC(C2CC2)C2CC2)=N1 | inactive |
| NC(N)=NC(=O)c1nc(Cl)c(N)nc1N | inactive |
| NNCCc1ccccc1 | inactive |
| CC(C)NCC(O)COc1ccc(COCCOC(C)C)cc1 (stereo not given) | inactive |
| CNC[C@H](O)c1cccc(O)c1 | inactive |
| CC(=O)Oc1ccccc1C(=O)O | inactive |
| CCCCNc1cc(C(=O)O)cc(S(N)(=O)=O)c1Oc1ccccc1 | inactive |
| O=NN(CCCl)C(=O)NCCCl | inactive |
| Cc1ccccc1C(OCCN(C)C)c1ccccc1 (stereo not given) | inactive |
| OC(CN1CCC(Cc2ccc(F)cc2)CC1)c1ccc(Cl)cc1 (stereo not given) | inactive |
| CCN(CC)CCCC(C)Nc1ccnc2cc(Cl)ccc12 (stereo not given) | inactive |
| O=C(Nc1nc2ccccc2n1CCN1CCOCC1)c1cccc([N+](=O)[O-])c1 | inactive |
| NCCc1ccc(O)c(O)c1 | inactive |

From PubChem BioAssay (NCATS)
